Measured values: the supplement of paper PMC4683952
Counter-ions that a name gives are not always drawn. Out of some 1,200 compounds screened, about 50 (4%) showed activity. This excerpt belongs to a sample that is enriched for actives. A number with no mark means an inactive call. Rule as the data show it: all actives reach 1.3 or more but so do some inactives.

Test system: Lgr5 (MarsCy1-Lgr5-EGFP, U2OS)
Assay: cell-surface Lgr5 expression (SCi1 fluorescence, background-subtracted) relative to WT DMSO (fold of DMSO control); higher = more Lgr5 at the plasma membrane, active = hit call of the paper
Conditions: U2OS MarsCy1-Lgr5-EGFP stable; treatment time: overnight; 16 µM; library: Johns Hopkins Clinical Compound Library

Row | SMILES | cell-surface Lgr5 expression
1 | COc1cccc2c1C(=O)c1c(O)c3c(c(O)c1C2=O)C[C@@](O)(C(=O)CO)C[C@@H]3O[C@H]1C[C@H](N)[C@H](O)[C@H](C)O1 [Doxorubicin] | 0.634
2 | O=C(Nc1ccc(Cl)cc1)Nc1ccc(Cl)c(Cl)c1 [Trilocarban (3,4,4'-Trichlorocarbanilide, 99%)] | 0.931
3 | CC(C)NCC(O)COc1cccc2ccccc12 (centres undefined) [Propranolol] | 1.07
4 | C=CCOc1ccccc1OCC(O)CNC(C)C (centres undefined) [Oxprenolol] | 1.42 (active)
5 | COc1ccccc1OCC(O)CO (centres undefined) [Guaifenesen (Guaiacol glyceryl ether)] | 1.11
6 | COc1ccccc1OCC(O)CO (centres undefined) [Guaifenesin] | 1.27
7 | COC(=O)CCc1ccc(OCC(O)CNC(C)C)cc1 (centres undefined) [Esmolol] | 1.29
8 | Nc1nc(O)c2ncn(CCC(CO)CO)c2n1 [Penciclovir] | 0.791
9 | CC(=O)[O-].CC(=O)[O-].[Mg+2] [Magnesium acetate] | 0.917
10 | CN(C(=O)C(Cl)Cl)c1ccc(OC(=O)c2ccco2)cc1 [Diloxanide furoate] | 1.05
11 | CC1(C)S[C@@H]2[C@H](NC(=O)C3(N)CCCCC3)C(=O)N2[C@H]1C(=O)O [Cyclacillin] | 0.994
12 | CC(=O)N(O)CCCCCNC(=O)CCC(=O)N(O)CCCCCNC(=O)CCC(=O)N(O)CCCCCN [Deferoxamine mesylate] | 0.865
13 | CCCN(CCC)S(=O)(=O)c1ccc(C(=O)O)cc1 [Probenecid] | 1.01
14 | NS(=O)(=O)c1ccc(C(=O)O)cc1 [Carzenide (4-Carboxybenzenesulfonamide, 97%)] | 1.3 (active)
15 | Nc1ccc(C(=O)O)cc1 [4-Aminobenzoic acid, sodium salt,99%] | 0.905
16 | Oc1c(I)cc(Cl)c2cccnc12 [Clioquinol] | 1.18
17 | CCCCCCN(C)C [N,N-Dimethylhexylamine] | 1.05

Row | SMILES | cell-surface Lgr5 expression
18 | O=NN(CCCl)C(=O)NC1CCCCC1 [Lomustine] | 1.37
19 | CCC(=O)O[C@H]1[C@H](O[C@@H]2[C@@H](C)[C@H](O[C@H]3C[C@@](C)(OC)[C@@H](O)[C@H](C)O3)[C@@H](C)C(=O)O[C@H](CC)[C@@](C)(O)[C@H](O)[C@@H](C)C(=O)[C@H](C)C[C@@]2(C)O)O[C@H](C)C[C@@H]1N(C)C [Erythromycin estolate] | 0.567
20 | CCOc1ccc2nc(S(N)(=O)=O)sc2c1 [Ethoxzolamide (6-Ethoxy-2-benzothiazolesulfonamide)] | 1.15
21 | CCN1CCCC1CNC(=O)c1cc(S(N)(=O)=O)ccc1OC (racemic) [Sulpiride (+/-)-] | 1.07
22 | CCc1cc(Cl)c(OC)c(C(=O)NC[C@@H]2CCCN2CC)c1O [Eticlopride hydrochloride (S)] | 1.52 (active)
23 | O=C([O-])C(=O)[O-].O=C([O-])C(=O)[O-].O=C([O-])C(=O)[O-].[Ce+3].[Ce+3] [Cerium oxalate] | 1.08
24 | COC(=O)c1ccc(O)c2nc3c(C=O)c(O)cc(O)c3nc12 [Lomofungin] | 0.884
25 | COc1ccnc(C[S+]([O-])c2nc3cc(OC(F)F)ccc3[nH]2)c1OC (centres undefined) [Pantoprazole] | 1.01
26 | OC(CCCN1CCC(O)(c2ccc(Cl)cc2)CC1)c1ccc(F)cc1 (centres undefined) [Haloperidol metabolite II] | 1.18
27 | CCCCCCCCCCCCCCc1ccc(S(=O)(=O)O)cc1.OCl [Oxychlorosene] | 0.635
28 | C[C@@H]1C[C@H]2[C@@H]3CCC4=CC(=O)C=C[C@]4(C)[C@@]3(F)[C@@H](O)C[C@]2(C)[C@H]1C(=O)CO | 1.41
29 | C[C@H]1C[C@H]2[C@@H]3CCC4=CC(=O)C=C[C@]4(C)[C@@]3(F)[C@@H](O)C[C@]2(C)[C@@]1(O)C(=O)COP(=O)(O)O [Betamethasone sodium phosphate] | 1.35 (active)
30 | C[C@@H]1C[C@H]2[C@@H]3CCC4=CC(=O)C=C[C@]4(C)[C@@]3(F)[C@@H](O)C[C@]2(C)[C@@]1(O)C(=O)COP(=O)(O)O | 1.26
31 | C[C@H]1C[C@H]2[C@@H]3CCC4=CC(=O)C=C[C@]4(C)[C@@]3(Cl)[C@@H](O)C[C@]2(C)[C@@]1(O)C(=O)CO [Beclomethasone] | 1.36 (active)
32 | CC(=O)OCC(=O)[C@@]1(O)[C@@H](C)C[C@H]2[C@@H]3CCC4=CC(=O)C=C[C@]4(C)[C@@]3(F)[C@@H](O)C[C@@]21C | 1.59 (active)
33 | CC(=O)OCC(=O)[C@@]1(O)[C@@H](C)C[C@H]2[C@@H]3CCC4=CC(=O)C=C[C@]4(C)[C@@]3(F)[C@@H](O)C[C@@]21C [Betamethasone 21-acetate] | 1.53 (active)
34 | C[C@H]1C[C@H]2[C@@H]3CCC4=CC(=O)C=C[C@]4(C)[C@@]3(F)[C@@H](O)C[C@]2(C)[C@@]1(O)C(=O)CO | 1.45 (active)
